In PubChem BioAssay AID1508600 (Functional Genomics Laboratory (NCATS/FGL), 2020):
The whole screen tested about 53,000 sequences, of which about 3,700 (7%) were called active. Many of the other results were omitted from the sample, so actives are more common in it than they were. Values without a mark were called inactive.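 How the source made its calls: active means gene knockdowns whose robust z-score for IL-1 alpha signal is at least 2 or at most -2, so actives lie on both sides; inactive means the rest.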

Test: Components of the Cytosolic LPS Sensing Pathway: Gene Identification via Genome-wide siRNA Screen;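 further: robust z of the log signal after scaling to non-targeting control siRNA wells of the plate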
Settings: RAW264.7 macrophages, IL-1a HTRF, actives lie on both sides, screened at 100 nM (by protocol), cells primed 5 h with Pam3CSK4 first
In short: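 Three distinct siRNAs per gene were tested singly at 100 nM in RAW264.7 macrophages. Following Pam3CSK4 priming and 24 hour LipidA transfection, IL-1a secretion was read by HTRF.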

Compared with GCCUCUUAAUGCUUUUGUATT against Sfxn1, GCACAUCACAAGAAUUACUTT against Lhfpl1 is higher in z-score: -0.272 for the first, -0.0486 for the second.

Compared with AGCUGACUGUAAAAAAACCTT against Fuom, GGAACUGGCCAAGUUUAAATT against Ing3 is higher in z-score: 0.19 for the first, 0.653 for the second.

Compared with GGCCAGAACUACGAAGCCATT against Capn12, GGACCUUCGUGAGAAUUUCTT against Mst1 is lower in z-score: 0.981 for the first, 0.521 for the second.

First: CCUACAGUGACCUUUCCCGTT against Apcs
Second: GGAUAUCACCCACAAUAAATT against Vps28
The z-score of the first is lower: -1.22 for the first, -0.653 for the second.

Compared with GCCCAUUUUAGUAAACGAATT against Dspp, GGUCCUUCAACGGAAGGGATT against Tagap is lower in z-score: 1.87 for the first, 0.196 for the second.

Going from GGUUUGCAAUAAUUUUCCCTT against Cyp2c66 to CCUAUUAUAGGACAAAGUATT against Efhc2, the z-score falls from -0.0991 to -0.54.

Compared with CCACAAGUUCCACACUCCATT against Olfr1163, GGAGCAAGUGAUGAUGACCTT against Pkp1 is lower in z-score: 0.42 for the first, -0.263 for the second.

First: GCGGUAUGGGAAGCUAAAGTT against Rhbdf1
Second: GGAGAUACUGAAAGAGGCCTT against C1qtnf12
The z-score of the first is higher: 0.617 for the first, -1.25 for the second.

Going from UUCUUGACAGCUGGAAGAGTT against Irgc1 to GGAAAAACGAUACUUGAUUTT against Gria3, the z-score falls from 0.12 to -0.751.

Going from GGUGAGACUAUAAAGAUAATT against Piwil4 to CCGAGCAGGAUUGCAUAUATT against Cspg5, the z-score rises from 0.841 to 1.41.

Compared with GCUAUUCUGAUGCGUGGAGTT against Coq2, UGAAGCUGUCCCGGACUAATT against Shf is higher in z-score: -1.24 for the first, 0.731 for the second.

Going from GGUCAUUGGCACCAACAAGTT against Tgfbi to GGAACAAAGAGGUGAUGUUTT against Olfr109, the z-score falls from -0.722 to -0.949.

First: GGAGAUGAUUGACCGGCUATT against Epc1
Second: CCAUUUACCUCAUAGGACCTT against Crb3
The z-score of the first is lower: -1.03 for the first, -0.239 for the second.

First: CGACCAUCUUUACUUUAUCTT against Cilk1
Second: GGGUCGUAAUGAGUUCUGGTT against Med1
The z-score of the first is higher: 1.61 for the first, 0.83 for the second.

First: GGGCCAAUAAAGCAACUGCTT against Laptm5
Second: GGAUACUCCUCUGAGUAGUTT against Mtmr11
The z-score of the first is higher: 0.704 for the first, -0.469 for the second.

First: GCCAAAGUGUGUGUUGAAGTT against Gng11
Second: CGCACACAGUCGUAUGUACTT against Ryr1
The z-score of the first is higher: -0.296 for the first, -1.21 for the second.

First: GGGAACCAUCAAUAGGCACTT against Apol7a
Second: GGCACAAAGCAAGAUUACCTT against Cebpz
The z-score of the first is higher: 0.923 for the first, 0.422 for the second.

Going from CCAGAAUGUAAACUUGGUCTT against Trpv6 to GGUGAUAAAGCCAAGCAAATT against Vps4b, the z-score falls from 0.0508 to -0.48.

Compared with GGAUUCAAGGAAGGCCUUCTT against Myl7, GGGACUCAGAAUCCACACUTT against Olfr1046 is higher in z-score: -0.146 for the first, 1.91 for the second.

First: GGAGCUUAGACAAAAAGCCTT against Spty2d1
Second: GGCCGCCCUAAAAAGAAGCTT against Olfr95
The z-score of the first is lower: -1.04 for the first, 1.29 for the second.

First: CGCCUUAUAAUAUACCUAUTT against Clmp
Second: GCCAUGAUGACUAACCUUATT against Dbpht2
The z-score of the first is higher: 1.12 for the first, -1.27 for the second.

First: GGAACUUGAGGUUUUCUGGTT against Spag17
Second: GCACCUGAGAAGCUCAUUGTT against Chil5
The z-score of the first is higher: -1.89 for the first, -1.96 for the second.

Going from GGUUGACCUGUGCUUUUCGTT against Arr3 to GGAAAUGAAUGGAAAUAGUTT against Ino80c, the z-score rises from -0.625 to -0.192.

Going from GGAGGAAAAGGCAAUCGUUTT against Mtg2 to CCUUACCACAUCCUUGUCGTT against Fcf1, the z-score falls from 0.359 to -1.33.

First: GGACAGUUAAUGUUUCUGUTT against Clptm1l
Second: GGAUCAUUUCUGGCAAGAGTT against Irf7
The z-score of the first is higher: 0.254 for the first, -0.379 for the second.

Going from GGCUGUGUGAGUCUGCUCATT against Ankrd55 to GCAUGAACUUACCCUAUUATT against Vmn1r197, the z-score falls from -0.0408 to -1.25.

Going from GCAUAAUAGCGCAAGCUACTT against Ifi47 to “GCAGACUCCCAUGUGGAUUTT against 1700067K01Rik”, the z-score rises from 0.0047 to 1.96.

Going from GGAAACUAAUUUCAAGCCUTT against Hat1 to CCUAUGAGGAGGUACUAAATT against Itih1, the z-score falls from 1.19 to -0.0512.

Going from GGAGUGACAAAAAUGUCGGTT against Snx13 to CGGAUCUGAGAUAAAGACGTT against Arsj, the z-score rises from -0.56 to 1.

Going from GCUGUGGACGGACUCUAUATT against Dhodh to GGACCAUCUCUGAUGAACCTT against Fhdc1, the z-score rises from 0.00503 to 0.439.

Compared with GCUAAAGCUAAGAUUGAAGTT against Poli, CCAAAAGCAUAUCAGUCGGTT against Olfr1122 is higher in z-score: -0.0266 for the first, 1.48 for the second.

Going from GGGUUCCUCAGAGACUGAGTT against Esrra to GGGCAAGAAAGGUGUUUUGTT against Prdx5, the z-score falls from 1.57 to 0.432.

First: GGUGAUUGGUGUAAAAUCUTT against Gdi2
Second: GGAGAUUGGUGUUAGUAACTT against Sp7
The z-score of the first is lower: -1.15 for the first, -0.198 for the second.

Going from “GGGUGUGCUUCAUAUCAAATT against 2210407C18Rik” to GCUUCAUCUUACCUACUCATT against Synb, the z-score falls from 0.812 to -0.825.

First: GGCUAUGCAUCUCCUGUCATT against Gata4
Second: CCUUGCACGACAUUUUACUTT against Idnk
The z-score of the first is lower: -0.935 for the first, 0.313 for the second.

Compared with GGUCAUCUUCCUUUUUGCUTT against Olfr1501, CCCUGGGUGUACAAGUCCUTT against Slc25a41 is higher in z-score: -1 for the first, -0.084 for the second.

Going from GGGCCAAGAGCUUCUUUGATT against Ahr to GGAUAAUGUGAAGUUCAAGTT against Rpl38, the z-score rises from -1.46 to 0.493.

Going from GCAUUGACAAGAUAUCUAATT against Abhd17c to “GGCUCCUAGUGAUUAAAAGTT against 4930578I06Rik”, the z-score falls from 1.74 to 0.0788.

Compared with GGGAAAGCAUCGUAGACUCTT against Eid2, CCAGUCACUAUUUGAGUGUTT against Erg is higher in z-score: 0.0738 for the first, 1.9 for the second.

First: GGUGAAUACUUCAGAUACATT against Sult2b1
Second: GGAUUCACUGUUUUAUUCUTT against Fap
The z-score of the first is lower: -0.362 for the first, 0.282 for the second.

Going from GGUUUUUGGGAAUUGGCUUTT against Sfxn5 to GCGGUCCAUCAUCAAACUCTT against Rpap2, the z-score falls from -0.0222 to -1.3.

Compared with CCCAACAUAUUUUUUAGCATT against Hmgcll1, GGUGGUUGUUAUUGAAAAGTT against Mical3 is higher in z-score: -0.506 for the first, 1.34 for the second.

With GGUGGUUGGAGUACUCAAGTT against Capza1 the z-score was -2.53 (active).
For GGAAAUGCCAUAGUCCUAUTT against Mrgprb5, the z-score was -2.54 (active).
In the case of GGAGCAAUUCUACCGCUACTT against Fbxw5, the z-score is reported as -2.14 (active).
With GGCCUUAAAGAAACACAAGTT against Hnrnph2 the z-score was 2.3 (active).
With GGAGGGACAUGAUUUUGAATT against Pfkfb2 the z-score was 2.22 (active).
For GGCAUUGAGAUGCUGGAAATT against Trappc4, the z-score was 2.46 (active).
In the case of GCCACGACAACAAAUCCCATT against Lbr, the z-score is reported as -2.62 (active).
With GGAGGGAAGCGAGAGUUUUTT against Emilin2 the z-score was 2.25 (active).
In the case of GGAAACUUUUGGAAGACUATT against Jmjd6, the z-score is reported as 2.02 (active).
With “GGGUAUUAAAACCUCACUUTT against 4931406H21Rik” the z-score was -2.58 (active).
For GGGCUUCUUUGACCUCAUCTT against Kdelr1, the z-score was -2.71 (active).
For GGAGAUUGAUGAGCAUGCCTT against Rab40b, the z-score was -2.15 (active).
With GGAGAUCCGUCGAAUCAACTT against Anxa4 the z-score was 3.19 (active).
For GGAGCAGCAGAAGAUCCUUTT against Olfr47, the z-score was 2.52 (active).
With GGAACACAAUAGUACAUACTT against Slc2a4 the z-score was 3.98 (active).
In the case of GGGAAGAGAAAACUGGACUTT against Xrcc1, the z-score is reported as 3.01 (active).
With GCACUCGAAUUUCUUUACUTT against Slc23a2 the z-score was 2.22 (active).
With GGUUUGUCAAUGAUACUAATT against Adam17 the z-score was 2.49 (active).
In the case of GGAUGAGGACAAGUGCUCUTT against Agpat4, the z-score is reported as -3.47 (active).
In the case of GGGUUUAUGUUGCCGACUCTT against Setd7, the z-score is reported as 2.04 (active).
For GGAAAUCAUCUAUUCGGACTT against Klrc1, the z-score was 2.62 (active).
In the case of GGACUUUGAGAAAGCAUUCTT against Pck1, the z-score is reported as -2.03 (active).
In the case of GGAGGAAAUGAUCACAGCUTT against Ccl20, the z-score is reported as -2.31 (active).
For GGAUGCAAUCGACAUGGAGTT against Atp5pb, the z-score was 2.71 (active).
